Measured values taken from PubChem BioAssay (NCI).
About 83,000 compounds went through this panel and 20% of them were active in at least one assay; those are over-represented in the sample as a whole.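 Each cell line was grown in a 96-well plate and treated with one concentration of compound for 48 hours. Values below 10 were considered active.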 A number with no mark means an inactive call. Activity calls are given as the source filed them.

test system: HCC-2998 colon; assay: NCI-60 one-dose screen, 48 h (100 = growth as untreated, 0 = no growth, -100 = all killed); details: 10 µM unless noted

| Compound | growth |
| --- | --- |
| Cc1nn(-c2ccccc2)c(-n2ccnc2)c1/C=N/Nc1nc(-c2ccc(F)cc2)cs1 | 104% |
| O=C(Nc1ccc(Br)cc1F)c1cc(Br)ccc1O | 12.4% |
| O=C(/C=C/c1sc(Cl)nc1Cl)c1ccccc1 | 49.3% |
| CCCCCCCCCCCCCCCCCC1OCC(COC(=O)O[C@]2(CC)C(=O)OCc3c2cc2n(c3=O)Cc3cc4ccccc4nc3-2)O1 (stereo partly specified) | 84.7% |
| COc1cc2cc(Oc3ccc(NC(=O)Nc4ccc(F)c(C(F)(F)F)c4)cc3)c(C)nc2cc1OCCN1CCOCC1 | 44.9% |
| CCOC(=O)c1nc(Nc2ccc(C(C)=O)cc2)sc1C | 114% |
| COc1ccc(C2CC(c3ccc(Nc4nc(Nc5ccc(F)cc5)nc(Nc5ccc(Cl)cc5)n4)cc3)=NN2C(C)=O)cc1 (stereo unspecified) | 99.7% |
| CCN(CC)CCNc1nc2ccccc2c2c(=O)c3cc(Cl)ccc3sc12 | 14.2% |
| Cc1ccc(C2CC(c3ccc(Nc4ccnc5cc(Cl)ccc45)cc3)=NN2C=O)cc1 (stereo unspecified) | 53.2% |
| N/C(=N\c1nc2ccccc2s1)NC(=O)Nc1cccc2ccccc12 | 38.9% |
| O=C(Cc1ccc(F)c(Cl)c1)Nc1cc(C2(C(F)(F)F)CC2)nn1Cc1ccccc1 | 104% |
| O=C1CCC(C(=O)NCCNCCNC(=O)C2CCC(=O)N2)N1 (stereo unspecified) | 105% |
| C=CCNc1ccc2c3c(cccc13)C(=O)N(N1C(=O)c3cccc4cccc(c34)C1=O)C2=O | 107% |
| NCCCNc1nc2ccccc2c2c(=O)c3cccc(F)c3sc12 | -46% (active) |
| Cc1ccc2sc3c(NCCN)nc4ccccc4c3c(=O)c2c1 | -33% (active) |
| CCCCN(C)N=Nc1ccc(C(N)=O)cc1 | 101% |
| O=C(N/N=C/[C@@H](O)[C@H](O)[C@H](O)CO)c1ccc(NC(=O)c2cccnc2)cc1 | 117% |
| CC(=O)CC(c1cccs1)c1c(-c2ccccc2)[nH]c2ccccc12 (stereo unspecified) | 97.8% |
| Cc1oc2nc[nH]c(=O)c2c1C(=O)/C=C/c1ccc(Br)cc1 | -33.9% (active) |

| Compound | growth |
| --- | --- |
| C=C1C(=O)O[C@H]2[C@H]1CC/C(COC(=O)CSCC(=O)OC/C1=C/CC[C@@]3(C)O[C@H]3[C@H]3OC(=O)C(=C)[C@@H]3CC1)=C\CC[C@@]1(C)O[C@@H]21 | 94.5% |
| N#Cc1c(-c2ccc(Cl)cc2)nc(NCCO)[nH]c1=O | 103% |
| Cc1cc(-c2cc(C)c(N)cc2C)c(C)cc1N | 104% |
| CCCCCCCCCCCCCCCCCCOc1ccccc1CC(=O)OCC[N+](CC)(CC)CC | 22.5% |
| FC(F)(F)c1cc(Nc2ccc3c(OCCCN4CCOCC4)cccc3n2)ccc1Cl | 34.6% |
| COc1cc2cc(Oc3ccc(NC(=O)Nc4cccc(C(F)(F)F)c4)cc3)c(C)nc2cc1OCCN1CCOCC1 | 89.2% |
| Cc1nc(NC(=O)COc2ccc(/C=C3\Cc4ccc(Cl)cc4C3=O)cc2)sc1C | 90.9% |
| CCc1nnc(NC(=O)c2nnn(-c3ccccc3)c2-c2ccco2)s1 | 110% |
| COc1cc(C(=O)c2cc(C)c3[nH]c4ccc(C)cc4c3c2C)cc(OC)c1OC | 15.9% |
| O=c1c2cc(F)ccc2sc2c(NCCN3CCOCC3)nc3ccccc3c12 | 59% |
| CC(=O)OC[C@H]1OC(Sc2sc(C(=O)c3ccc(Br)cc3)c(N)c2-c2nc3ccccc3s2)[C@H](OC(C)=O)[C@@H](OC(C)=O)[C@H]1OC(C)=O (stereo partly specified) | 98.8% |
| C[N+]1=C(/C=C/c2ccc(O)c3ncccc23)C(C)(C)c2ccccc21 | 92% |
| CC(C)c1cc(C(C)C)c(S(=O)(=O)Oc2ccc(NC(=O)c3ccc(Cl)cc3)cc2)c(C(C)C)c1 | 26.3% |
| CCOc1c(B(O)O)cccc1-c1nc2ccc3[nH]ncc3c2c2c1CCCC2 | 51% |
| CC1=C([Se]CC(OC(=O)[C@@H](CSSC(C)(C)C)NC(=O)OC(C)(C)C)C(=O)NC(C)(C)C)C(=O)c2ccccc2C1=O (stereo partly specified) | -93.5% (active) |
| CNC(=O)c1[nH]cc(-c2ccccc2)c1-c1cc(OC)c2c(c1OC)OCO2 | 102% |
| C=C(C)C1CCC2(C)OC2C1 (stereo unspecified) | 114% |
| CSc1ncccc1C(=O)OCC(=O)Nc1oc(C)c2c(C)n[nH]c(=O)c12 | 113% |
| Oc1ccc(CCl)c2cccnc12 | 91.3% |

test system: KM12 colon; assay: as above; details: 10 µM unless noted

| Compound | growth |
| --- | --- |
| Cc1nn(-c2ccccc2)c(-n2ccnc2)c1/C=N/Nc1nc(-c2ccc(F)cc2)cs1 | 90.4% |
| O=C(Nc1ccc(Br)cc1F)c1cc(Br)ccc1O | 3.17% (active) |
| O=C(/C=C/c1sc(Cl)nc1Cl)c1ccccc1 | 85.7% |
| CCCCCCCCCCCCCCCCCC1OCC(COC(=O)O[C@]2(CC)C(=O)OCc3c2cc2n(c3=O)Cc3cc4ccccc4nc3-2)O1 (stereo partly specified) | 94.8% |
| COc1cc2cc(Oc3ccc(NC(=O)Nc4ccc(F)c(C(F)(F)F)c4)cc3)c(C)nc2cc1OCCN1CCOCC1 | 11.2% |
| CCOC(=O)c1nc(Nc2ccc(C(C)=O)cc2)sc1C | 101% |
| COc1ccc(C2CC(c3ccc(Nc4nc(Nc5ccc(F)cc5)nc(Nc5ccc(Cl)cc5)n4)cc3)=NN2C(C)=O)cc1 (stereo unspecified) | 135% |
| CCN(CC)CCNc1nc2ccccc2c2c(=O)c3cc(Cl)ccc3sc12 | 26.5% |
| Cc1ccc(C2CC(c3ccc(Nc4ccnc5cc(Cl)ccc45)cc3)=NN2C=O)cc1 (stereo unspecified) | 50.2% |
| N/C(=N\c1nc2ccccc2s1)NC(=O)Nc1cccc2ccccc12 | 14.7% |
| O=C(Cc1ccc(F)c(Cl)c1)Nc1cc(C2(C(F)(F)F)CC2)nn1Cc1ccccc1 | 85.5% |
| O=C1CCC(C(=O)NCCNCCNC(=O)C2CCC(=O)N2)N1 (stereo unspecified) | 102% |
| C=CCNc1ccc2c3c(cccc13)C(=O)N(N1C(=O)c3cccc4cccc(c34)C1=O)C2=O | 105% |
| NCCCNc1nc2ccccc2c2c(=O)c3cccc(F)c3sc12 | 4% (active) |
| Cc1ccc2sc3c(NCCN)nc4ccccc4c3c(=O)c2c1 | 14.1% |
| CCCCN(C)N=Nc1ccc(C(N)=O)cc1 | 107% |
| O=C(N/N=C/[C@@H](O)[C@H](O)[C@H](O)CO)c1ccc(NC(=O)c2cccnc2)cc1 | 102% |
| CC(=O)CC(c1cccs1)c1c(-c2ccccc2)[nH]c2ccccc12 (stereo unspecified) | 94.3% |
| Cc1oc2nc[nH]c(=O)c2c1C(=O)/C=C/c1ccc(Br)cc1 | -5.18% (active) |

| Compound | growth |
| --- | --- |
| C=C1C(=O)O[C@H]2[C@H]1CC/C(COC(=O)CSCC(=O)OC/C1=C/CC[C@@]3(C)O[C@H]3[C@H]3OC(=O)C(=C)[C@@H]3CC1)=C\CC[C@@]1(C)O[C@@H]21 | 69.4% |
| N#Cc1c(-c2ccc(Cl)cc2)nc(NCCO)[nH]c1=O | 96.9% |
| Cc1cc(-c2cc(C)c(N)cc2C)c(C)cc1N | 75.2% |
| CCCCCCCCCCCCCCCCCCOc1ccccc1CC(=O)OCC[N+](CC)(CC)CC | 51.3% |
| FC(F)(F)c1cc(Nc2ccc3c(OCCCN4CCOCC4)cccc3n2)ccc1Cl | -0.295% (active) |
| COc1cc2cc(Oc3ccc(NC(=O)Nc4cccc(C(F)(F)F)c4)cc3)c(C)nc2cc1OCCN1CCOCC1 | 29.8% |
| Cc1nc(NC(=O)COc2ccc(/C=C3\Cc4ccc(Cl)cc4C3=O)cc2)sc1C | 119% |
| CCc1nnc(NC(=O)c2nnn(-c3ccccc3)c2-c2ccco2)s1 | 96.9% |
| COc1cc(C(=O)c2cc(C)c3[nH]c4ccc(C)cc4c3c2C)cc(OC)c1OC | 3.84% (active) |
| O=c1c2cc(F)ccc2sc2c(NCCN3CCOCC3)nc3ccccc3c12 | 26% |
| CC(=O)OC[C@H]1OC(Sc2sc(C(=O)c3ccc(Br)cc3)c(N)c2-c2nc3ccccc3s2)[C@H](OC(C)=O)[C@@H](OC(C)=O)[C@H]1OC(C)=O (stereo partly specified) | 95.7% |
| C[N+]1=C(/C=C/c2ccc(O)c3ncccc23)C(C)(C)c2ccccc21 | 84.4% |
| CC(C)c1cc(C(C)C)c(S(=O)(=O)Oc2ccc(NC(=O)c3ccc(Cl)cc3)cc2)c(C(C)C)c1 | 18.4% |
| CCOc1c(B(O)O)cccc1-c1nc2ccc3[nH]ncc3c2c2c1CCCC2 | 32.2% |
| CC1=C([Se]CC(OC(=O)[C@@H](CSSC(C)(C)C)NC(=O)OC(C)(C)C)C(=O)NC(C)(C)C)C(=O)c2ccccc2C1=O (stereo partly specified) | -97.7% (active) |
| CNC(=O)c1[nH]cc(-c2ccccc2)c1-c1cc(OC)c2c(c1OC)OCO2 | 96.9% |
| C=C(C)C1CCC2(C)OC2C1 (stereo unspecified) | 115% |
| CSc1ncccc1C(=O)OCC(=O)Nc1oc(C)c2c(C)n[nH]c(=O)c12 | 103% |
| Oc1ccc(CCl)c2cccnc12 | 82% |
